In PubChem BioAssay (NCATS):
Records with an inconclusive call do not appear. Calls of active or inactive are those of the source. Calls follow the shape of the dose curve; as a rule, active = well fitted inhibition curve with a large enough effect; inconclusive = small, poorly fitted or top-dose-only effect; inactive = flat fitted curve, though single readings scatter.

Legend:
Assay in all cases: Cytotoxic Profiling of Annotated Libraries Using Quantitative High-Throughput Screening (AID 1296008); also: nearly all actives have a fitted effect of over 60% in size
Conditions in all cases: Five cell lines viability, CellTiter-Glo ATP luminescence, 48-72 h; max response: active compounds read low
CRL-7250 = system: CRL-7250
In short: (§1)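 Compounds were pin-transferred onto cells and incubated 48 or 72 hr at 37 degree Celsius, 95% humidity. CellTiter-Glo was added, plates sat 10 min at room temperature, then ATP-coupled luminescence was imaged as the viability read-out.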

HaCat = system: HaCat
In short: as §1

KB-3-1 = system: KB-3-1
In short: as §1

NIH3T3 = system: NIH3T3
In short: as §1

Measured: max response
% is scaled to controls: 0 for no effect and ±100 for the full control effect.

CC(C)C[C@H](CO)Nc1nc(S[C@@H](C)c2ccccc2)nc2nc(N)sc12
inactive: CRL-7250 1.1% | HaCat -4.79% | KB-3-1 | NIH3T3 2.79%

Cc1ccc(C2(C(=O)N3CCC(n4nc(-c5ccccc5)oc4=O)CC3)CC2)cc1
inactive: CRL-7250 -18.3% | HaCat -7.48% | KB-3-1 -8.37% | NIH3T3 -1.74%

C/C(=C\Cc1c(O)c(Cl)c(C)c(C=O)c1O)CC/C=C(\C)[C@H]1CC(=O)C(C)(C)O1
inactive: CRL-7250 -27.3% | HaCat -8.07% | KB-3-1 -27.9% | NIH3T3 -17.5%

C[C@@H](NC(=O)[C@H](O)c1cc(F)cc(F)c1)C(=O)N[C@@H]1C(=O)N(C)c2ccccc2-c2ccccc21
inactive: CRL-7250 0.116% | HaCat -11.4% | KB-3-1 5.92% | NIH3T3 -0.195%

Cc1ccc(C)c(NC(=O)[C@@H]2CCCN2S(=O)(=O)c2cccc3cccnc23)c1
inactive: CRL-7250 -9.22% | HaCat -26.4% | KB-3-1 9.71% | NIH3T3 -29.5%

COc1cc(C(C)=O)c(OC)c2c1OC(C)(C)C=C2
inactive: CRL-7250 | HaCat -6.75% | KB-3-1 | NIH3T3

COc1cc(-c2nc(N[C@H](CO)Cc3ccccc3)ccc2C(=O)NCCOc2ccccc2)cc(OC)c1OC
inactive: CRL-7250 4.02% | HaCat -1.78% | KB-3-1 7.13% | NIH3T3 -3.25%

C/C=C(\C)C(=O)OC1C(C)C2(O)C(C=C(CO)CC3(O)C(=O)C(C)=CC32)C2C(C)(C)C12OC(C)=O (stereo not drawn)
inactive: CRL-7250 -19.7% | HaCat -5.6% | KB-3-1 3.13% | NIH3T3 -6.06%

C=CC1(C)CC(O)C(C(=C)C(=O)OC)C(O)C1C(=C)CO (stereo not drawn)
inactive: CRL-7250 -28% | HaCat -2.8% | KB-3-1 0.16% | NIH3T3 -4.78%

O=c1[nH]cnc2c([C@@H]3N[C@H](CO)[C@@H](O)[C@H]3O)c[nH]c12
inactive: CRL-7250 -8.88% | HaCat -34.4% | KB-3-1 7.13% | NIH3T3

Cc1ccc(N2CCN(CCC3NC(=O)c4ccccc43)CC2)cc1C (stereo not drawn)
inactive: CRL-7250 4.52% | HaCat -0.27% | KB-3-1 -2.29% | NIH3T3 0.934%

Nc1nc2c(nc(Br)n2[C@@H]2O[C@@H]3COP(=O)(O)O[C@H]3[C@H]2O)c(=O)[nH]1
inactive: CRL-7250 -4.64% | HaCat -8.41% | KB-3-1 | NIH3T3

CCCc1cc(C)n(C)c(=O)c1CN(C)C(=O)c1cc(-c2ccc(N3CCN(C(C)C)CC3)nc2)cc2c1cnn2C(C)C
inactive: CRL-7250 -1.11% | HaCat 1.32% | KB-3-1 4.77% | NIH3T3

O=C(N[C@H]1CCC[C@H](CO)C1)C1CCN(c2nc3cc(Cl)c(-c4ccc(Cl)cc4)cc3o2)CC1
inactive: CRL-7250 -0.419% | HaCat -4.31% | KB-3-1 -14.3% | NIH3T3 0.931%

COc1cc(N(C)CCN(C)C)c(N)cc1Nc1nccc(-c2cn(C)c3ccccc23)n1
inactive: CRL-7250 -5.14% | HaCat -1.2% | KB-3-1 -6.79% | NIH3T3

Cc1cccc(-c2[nH]ncc2-c2ccc(F)c(-c3cnn(CCO)c3)c2)n1
inactive: CRL-7250 -17.9% | HaCat 3.16% | KB-3-1 -8.92% | NIH3T3 -23.9%

C=C(C(=O)O)[C@@H]1CC=C(CCC(C)=O)[C@@H](C)CC1
inactive: CRL-7250 -0.888% | HaCat -4.33% | KB-3-1 -14.7% | NIH3T3 -3.55%

C/C(=C\CCC(C)C1=CCC2(C)OC3=C(CC12)C(=O)C(O)CC3)CO (stereo not drawn)
inactive: CRL-7250 -17.6% | HaCat -38% | KB-3-1 -18.5% | NIH3T3 -0.114%

CC(C)c1ccc(NC(=O)Cn2cnc3c2c(=O)n(C)c(=O)n3C)cc1
inactive: CRL-7250 | HaCat -14.6% | KB-3-1 2.05% | NIH3T3 -6.55%

COc1ccc(CN2CCN(CCCSc3cc(C(C)(C)C)c(O)c(C(C)(C)C)c3)CC2)c(OC)c1OC
inactive: CRL-7250 | HaCat -2% | KB-3-1 | NIH3T3 4.43%

O=C(O)CCc1nccc2c1[nH]c1ccccc12
inactive: CRL-7250 -19.9% | HaCat 3.67% | KB-3-1 | NIH3T3 -2.87%

Cc1cc(OCCCS(C)(=O)=O)cc(C)c1-c1cccc(COc2ccc3c(c2)OCC3CC(=O)O)c1 (stereo not drawn)
inactive: CRL-7250 -4.99% | HaCat 0.974% | KB-3-1 -3.22% | NIH3T3
